For orientation: AC50 means the midpoint of the concentration-response curve, whichever way the signal moves.

“And” between values parts separate entries of the source, which are not always exact repeats. Equal entries are not always repeated. Results filed as inconclusive are left out. The source made the active and inactive calls. How the source made its calls, unless noted: active means hit-call score of the fitted dose curve at least 0.9, where 1 is the maximum; inactive means score below 0.9.

This passage reports outcome and AC50 results from PubChem BioAssay (EPA / NIEHS).

Assay [1] in a line: CCTE_Harrill_HTTr_Viability_MCF7: CCTE's 6-hour Cell Viability Assessment for the High-Throughput Transcriptomics (HTTr) Platform, in MCF-7 cells cultured in DMEM + 10% fetal bovine serum, Harrill Lab (AID 2284010). The essentials:
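Cells were dosed with chemicals in an eight-point dilution series, imaged 6 hours later for propidium iodide uptake, and the endpoint was analyzed by bidirectional fitting against DMSO as negative control.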

Assay [2] in a line: CCTE_Harrill_HTTr_Apoptosis_MCF7: CCTE's 6-hour Apoptosis Assessment for the High-Throughput Transcriptomics (HTTr) Platform, in MCF-7 cells cultured in DMEM + 10% fetal bovine serum, Harrill Lab (AID 2284011). The gist of the method:
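MCF-7 (DMEM + 10% FBS), 384-well; 8-pt dilution series, 6 h chemical exposure; caspase-3/7 activation via CellEvent Caspase 3/7 Green, HCI; bidirectional fit vs DMSO.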

Assay [3] can be described thus: CCTE_Harrill_HTTr_CellCount_MCF7: CCTE's Cell Proliferation Assessment for the High-Throughput Transcriptomics (HTTr) Platform, Harrill Lab (AID 2284012; active means hit-call score of the fitted dose curve at least 0.9, where 1 is the maximum;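 further: cells exposed to compound for six hours; intended direction is loss of nuclei count meaning fewer cells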). The essentials: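 Chemicals in eight-point dilution series are added to MCF-7 cells for six hours, nuclei are stained with Hoechst and imaged, and per-well nuclei counts are fitted in both directions relative to DMSO controls.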

For the next assay, the system named is DIO2 (gene 1734). As to the kind of experiment: CCTE_GLTED_hDIO2: CCTE's human Deiodinase 2 (DIO2) Inhibition Assay, Great Lakes Toxicology and Ecology Division (GLTED) Lab (AID 2284050; active means hit-call score of the fitted dose curve at least 0.9, where 1 is the maximum). The gist of the method:
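hDIO2 enzyme + test chem, 3 h → free iodide from substrate; step 2: Sandell-Kolthoff (Ce IV reduction by As, iodide-catalysed), spectrophotometric read. Triplicate plates; DMSO = baseline.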

For the next assay, the system named is DIO3 (gene 1735). The assay can be described thus: CCTE_GLTED_hDIO3: CCTE's human Deiodinase 3 (DIO3) Inhibition Assay, Great Lakes Toxicology and Ecology Division (GLTED) Lab (AID 2284055; active means hit-call score of the fitted dose curve at least 0.9, where 1 is the maximum;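 further: potency is for inhibition seen as loss of released iodide signal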). The gist of the method:
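Absorbance from the Sandell-Kolthoff reaction reports iodide released by human DIO3 during a 3-hour incubation with chemical. Inhibition scored as signal loss against DMSO controls.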

Assay [4] in a line: CCTE_Mundy_HCI_hN2_NOG_NeuriteCount: CCTE's Neurite Outgrowth Assay in human hN2 cells for Neurite Count, Mundy Lab (AID 2284219; active means hit-call score of the fitted dose curve at least 0.9, where 1 is the maximum). The essentials: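 In this morphology assay, hNP1-derived neurons received test chemical 2 h post-plating and were fixed two days later in warm paraformaldehyde/sucrose containing Hoechst 33342. Neurites, labelled by rabbit anti-βIII-tubulin (1:800) and Alexa Fluor-488 (1:500), were counted automatically.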

Assay [5] is described as follows: CCTE_Mundy_HCI_hN2_NOG_NeuronCount: CCTE's Neurite Outgrowth Assay in human hN2 cells for Neuron Count, Mundy Lab (AID 2284221; active means hit-call score of the fitted dose curve at least 0.9, where 1 is the maximum). The gist of the method:
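Read-out is the number of betaIII-tubulin-positive neurons imaged by automated high-content analysis, with DMSO as negative control.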

Assay [6] is described as follows: CCTE_Mundy_HCI_hN2_NOG_NeuriteLength: CCTE's Neurite Outgrowth Assay in human hN2 cells for Neurite Length, Mundy Lab (AID 2284220; active means hit-call score of the fitted dose curve at least 0.9, where 1 is the maximum). The essentials:
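Using βIII-tubulin immunofluorescence and Hoechst nuclear counterstain, this component quantifies neurite length in hNP1-derived neurons.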

For a further assay, the system named is IYD (gene 389434). As to the kind of experiment: CCTE_GLTED_hIYD: CCTE's human Iodotyrosine Deiodinase (xIYD) Inhibition Assay, Great Lakes Toxicology and Ecology Division (GLTED) Lab (AID 2284317; active means hit-call score of the fitted dose curve at least 0.9, where 1 is the maximum;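 further: cell-free human IYD enzyme made in baculovirus insect cells; iodide freed from monoiodotyrosine measured by cerium arsenite color change at 420 nm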). The essentials:
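Absorbance change at 420 nm from the iodide-catalysed cerium-arsenic reaction reports free iodide released by human IYD from monoiodotyrosine. Enzyme, substrate and chemical are incubated 3 h; loss of signal is fitted relative to DMSO baseline.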

For `CCOC(=O)[C@@H](C)Oc1ccc(Oc2cnc3cc(Cl)ccc3n2)cc1`, the result in assay [1] and in [2] was inactive.
Take `CC1=CC(=O)C(C(C)C)CC1` (stereo not drawn): the result in assay [1], in assay [2] and in assay [3] was inactive.
With `C=C1CCC2CC1C2(C)C` (stereo not drawn), the result in assay [1], in assay [2] and in [3] was inactive.
Turning to `O=c1ccc2ccc(O)cc2o1`, the result in assay [1], in assay [2] and in [3] was inactive.
`CCCCCCCCCCCC[N+](C)(C)[O-]`: the outcome in assay [1] and in assay [2] was inactive.
As for `CCC(=O)O[C@H]1[C@H](O[C@@H]2[C@@H](C)[C@H](O[C@H]3C[C@@](C)(OC)[C@@H](O)[C@H](C)O3)[C@@H](C)C(=O)O[C@H](CC)[C@@](C)(O)[C@H](O)[C@@H](C)C(=O)[C@H](C)C[C@@]2(C)O)O[C@H](C)C[C@@H]1N(C)C`, the result in assay [1], in assay [2] and in assay [3] was inactive.
`CC1CN(c2cc3c(cc2F)c(=O)c(C(=O)O)cn3-c2ccc(F)cc2F)CCN1` (stereo not drawn): the result in assay [1], in [2] and in assay [3] was inactive.
As to `CCCCN1C(=O)c2ccccc2C1=O`, the result in assay [1] and in [2] was inactive.
With `Cc1ncc(C[n+]2csc(CCO)c2C)c(N)n1`, the outcome in assay [1], in assay [2] and in assay [3] was inactive.
As to `O=C(O)c1ccccc1C(=O)OC1CCCCC1`, the outcome in assay [1], in assay [2] and in assay [3] was inactive.
As to `CCCCCCCCCCCCCCCC=O`, the outcome in [1], in assay [2] and in assay [3] was inactive.
As to `Nc1nc2nc[nH]c2c(=O)[nH]1`, the result in assay [1], in assay [2] and in assay [3] was inactive.
On to `COc1c2occc2c(OC)c2c(=O)cc(C)oc12`, for which the result in [1], in [2] and in assay [3] was inactive.
In the case of `CC(=O)C(=NNc1ccc(-c2ccc(NN=C(C(C)=O)C(=O)Nc3ccc(C)cc3C)c(Cl)c2)cc1Cl)C(=O)Nc1ccc(C)cc1C`, the result in assay [1], in assay [2] and in assay [3] was inactive.
Turning to `CCCCCC1=C(C)CCC1=O`, the result in [1], in assay [2] and in [3] was inactive.
Turning to `CN1[C@@H]2CC[C@H]1CC(OC(=O)C(CO)c1ccccc1)C2` (stereo partly drawn), the result in [1], in [2] and in [3] was inactive.
As to `OCCC1CCCCN1` (stereo not drawn), the result in assay [1] and in [2] was inactive.
Regarding `CCOc1ccc2ccccc2c1`, the result in assay [1], in assay [2] and in [3] was inactive.
Turning to `CCOC(=O)c1ccccc1C(=O)O`, the result in [1] and in assay [2] was inactive.
Take `CCCCOC(=O)/C=C/C(=O)OCCCC`: the outcome in [1] and in [2] was inactive.
On to `CCCCc1nc(Cl)c(CO)n1Cc1ccc(-c2ccccc2-c2nnn[nH]2)cc1`, for which the result in [1], in [2] and in assay [3] was inactive.
As for `O=c1cc(-c2ccccc2)oc2c1ccc1ccccc12`, the result in [1], in [2] and in assay [3] was inactive.
`O=CO`: the outcome in assay [1] and in assay [2] was inactive.
`Cc1ccc2[nH]c3cc4c(=O)c5cc(C)ccc5[nH]c4cc3c(=O)c2c1`: the result in [1], in assay [2] and in [3] was inactive.
On to `CCOCCOC(=O)C=Cc1ccc(OC)cc1`, for which the outcome in [1], in assay [2] and in assay [3] was inactive.
In the case of `CCOC(=O)C(C)CC` (stereo not drawn), the outcome in [1] and in [2] was inactive.
With `NC[C@H](O)c1ccc(O)c(O)c1`, the result in assay [1], in assay [2] and in assay [3] was inactive.
On to `CC(CC(C)(C)C)CC(C)(C)C`, for which the result in assay [1], in [2] and in assay [3] was inactive.
For `CC(=O)C(O)O`, the result in assay [1], in [2] and in assay [3] was inactive.
Consider `Nc1c(S(=O)(=O)O)cc(Nc2ccccc2)c2c1C(=O)c1ccccc1C2=O`, for which the outcome in assay [1], in assay [2] and in assay [3] was inactive.
As for `CCCCCCCCOC(=O)c1ccccc1C(=O)O`, the result in [1], in [2] and in assay [3] was inactive.
Turning to `NCCNCCNCCNCCN`, the result in [1], in assay [2] and in assay [3] was inactive.
With `CC(CNC(=S)[S-])NC(=S)[S-].[Zn+2]` (stereo not drawn), the result in assay [1] and in assay [2] was inactive.
Regarding `COc1cc(O)c(CC=C(C)C)c(O)c1C(=O)/C=C/c1ccc(O)cc1`, the AC50 with DIO2 (gene 1734) is 215 nM (active) and 797 nM (active); in the assay on DIO3 (gene 1735) it was 150 nM (active) and 222 nM (active).
In the case of `F`, the compound was classed as inactive in assay [4] and in [5].
`[Li+]`: the result in [4] was inactive. The AC50 in [6] is 300 nM (active); in [5] it was 304 nM (active).
For the compound `N[C@@H](Cc1ccc(O)c([N+](=O)[O-])c1)C(=O)O`, the AC50 with IYD (gene 389434) was 25.3 nM (active).
